AMA1-RON2 inh: AMA1-RON2 (P. falciparum) interaction inhibition; AID 720542; 360,000 compounds, 0.2% hits; AlphaScreen AMA1-biotinylated RON2 peptide binding; Potency, µM (top dose mostly 58.2 µM), hits mostly inhibitors; also: nearly all actives have a fitted effect of over 45% in size
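AMA1 (3D7) with his tag at 25 nM final met compounds first, then biotinylated RON2 peptide at 25 nM; detection used donor plus acceptor beads, 10 µg/mL apiece, read by AlphaScreen after 30 min at room temperature.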
Lassa entry inh: inhibitors of Lassa virus binding or cell entry; Lassa virus pseudotype entry inhibition, cell reporter; Potency, µM (doses to about 37.9 µM), actives largely listed as inhibitors; 300,000 compounds, 1.2% hits; calls by dose curve; tested in HEK293 cells; also: nearly all actives have a fitted effect of over 50% in size
MARV entry inh: Marburg virus entry inhibition. Potency, µM (top dose mostly 37.8 µM), hits mostly inhibitors. Marburg virus pseudotyped entry inhibition, cell reporter. AID 540276. 300,000 compounds, 1.8% hits; calls by dose curve; tested in HEK293 cells
AmpC inh no detg: blocks E. coli AmpC beta-lactamase in detergent-free assay. P00811. AmpC nitrocefin hydrolysis, absorbance 480 nm, 0.0001% Triton. Potency, µM (highest dose often 57.1 µM), most hits filed as inhibitors. 330,000 compounds, 0.52% hits; also: nearly all actives have a fitted effect of over 20% in size
Target sequence (P00811 whole entry, looked up): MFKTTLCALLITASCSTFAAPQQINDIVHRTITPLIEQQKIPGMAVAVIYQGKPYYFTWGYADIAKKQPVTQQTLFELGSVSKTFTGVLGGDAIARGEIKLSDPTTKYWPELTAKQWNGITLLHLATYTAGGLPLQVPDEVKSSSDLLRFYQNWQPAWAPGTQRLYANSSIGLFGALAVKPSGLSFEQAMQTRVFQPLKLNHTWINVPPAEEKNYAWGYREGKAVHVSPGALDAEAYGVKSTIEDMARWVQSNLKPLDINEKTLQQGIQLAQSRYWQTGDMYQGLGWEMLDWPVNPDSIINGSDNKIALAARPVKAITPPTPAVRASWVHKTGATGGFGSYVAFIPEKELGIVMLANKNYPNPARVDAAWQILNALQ
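20 mM phosphate pH 7.0 + 0.01% (detergent screen) or 0.0001% Triton X-100; 5.3 nM AmpC reagent; cpd preinc 15 min RT; nitrocefin (800 uM stock) to start; A480 q20 s × 4 min; Activity was normalised to no-enzyme and no-compound control wells.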
AmpC inh detg: inhibitors of E. coli AmpC beta-lactamase with detergent; AmpC hydrolysis of nitrocefin, absorbance 480 nm, 0.01% Triton; Potency, µM (top dose mostly 114 µM), hits mostly inhibitors; P00811; AID 485294; 370,000 compounds, 0.041% hits; also: nearly all actives have a fitted effect of over 25% in size
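AmpC (5.3 nM in the dispensed reagent) in 20 mM phosphate pH 7.0 with 0.01% (detergent screen) or 0.0001% Triton X-100 was preincubated with compounds for 15 min at room temperature. Nitrocefin was then added from an 800 uM solution, and hydrolysis was followed at 480 nm.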
Of the large screens only hits and unclear results are named; the others gave an inactive call. Compounds with a hit are over-represented: about 2.3% of the library has one in this group of screens. Unless noted, calls follow the shape of the dose curve; as a rule, active = well fitted curve in the direction sought with a large enough effect; inconclusive = small, poorly fitted or top-dose-only effect, or another doubt; inactive = no such curve, though single readings can be large; an effect the other way counts as inactive or inconclusive.

CSc1nc2ccc(NC(=O)c3ccccn3)cc2s1	Lassa entry inh 2µM, MARV entry inh inconclusive
CC1=CC(C)(C)Nc2ccc(OC(=O)C(Cc3ccccc3)N3C(=O)c4ccccc4C3=O)cc21 (stereo not given)	AMA1-RON2 inh inconclusive, Lassa entry inh 5.01µM
Cc1ccc(-c2c(CN3CCN(c4cc(Cl)ccc4C)CC3)csc2C)cc1	none (no result: AMA1-RON2 inh, MARV entry inh, AmpC inh no detg)
Cc1cccc(OCc2ccc(-c3nc(C#N)c(NCCN(C)C)o3)o2)c1	MARV entry inh inconclusive (no result: AMA1-RON2 inh, AmpC inh no detg)
Cc1ccc(S(=O)(=O)NC2c3cccc4cccc(c34)C2Sc2nc(C)cc(C)n2)cc1 (stereo not given)	Lassa entry inh inconclusive, MARV entry inh 18µM
CC(=O)c1cn(CCOc2cc(C)ccc2C)c2ccccc12	MARV entry inh 1.58µM
N/C(=N\OC(=O)/C=C/c1ccccc1Cl)c1ccccn1	MARV entry inh 9.2µM
COc1ccc(C(=O)C2CCCN(Cc3ccc(C#CCCO)cc3)C2)cc1F (stereo not given)	MARV entry inh 1.12µM
COc1ccc(COC(=O)N/N=C2/C[C@@H](O)[C@@H](O)[C@@H]3[C@@H]4C(=O)N(Cc5ccccc5)C(=O)[C@H]4CC[C@H]23)cc1	none (no result: AMA1-RON2 inh, Lassa entry inh, AmpC inh no detg, AmpC inh detg)
C/C(=N\NC(=O)CSCc1ccccc1Cl)c1cccc(NC(=O)c2ccccc2)c1	MARV entry inh inconclusive, AmpC inh no detg 22µM
COc1ccccc1NS(=O)(=O)c1cc(NC(=O)c2ccc(Cl)nc2)ccc1Cl	Lassa entry inh inconclusive, MARV entry inh 8.9µM
CCN(CC)c1cc(C)c2cc(NC(=O)/C=C/c3cc(OC)c(OC)c(OC)c3)ccc2n1	Lassa entry inh inconclusive, MARV entry inh inconclusive (no result: AMA1-RON2 inh, AmpC inh no detg)
Cc1ccc(-c2nc(CS(=O)(=O)CC(=O)N3CCN(c4ccccc4)CC3)c(C)o2)cc1	Lassa entry inh inconclusive (no result: AMA1-RON2 inh, AmpC inh no detg)
Cc1ccc(S(=O)(=O)c2cc3ccccc3oc2=Nc2ccc3c(c2)OCO3)cc1	none
O=C(Cn1c(=O)c(=O)n(Cc2ccccc2)c2ccc(Cl)cc21)Nc1cccc(F)c1	Lassa entry inh inconclusive, MARV entry inh 0.79µM, AmpC inh detg inconclusive
COC(=O)c1c(NC(=O)CCCC(=O)O)sc(C)c1C	AmpC inh detg inconclusive
CCN1CCN(c2cc(C)c3cc(NC(=O)/C=C/c4cccc(OC)c4OC)ccc3n2)CC1	Lassa entry inh inconclusive, MARV entry inh 7.1µM (no result: AMA1-RON2 inh, AmpC inh no detg)
CC(NC(=O)COc1ccccc1-c1ccccc1)c1ccccc1 (stereo not given)	Lassa entry inh 17.8µM, MARV entry inh inconclusive
CC(C)CC(=O)NC(c1cccs1)c1ccc2cccnc2c1O (stereo not given)	Lassa entry inh inconclusive, MARV entry inh 10µM
CN1CCN(c2ccc(C(=O)c3ccc(Br)cc3)cc2[N+](=O)[O-])CC1	AMA1-RON2 inh inconclusive, MARV entry inh 7.94µM
Oc1ccccc1/C=N/N1CCN(c2ccccn2)CC1	AMA1-RON2 inh inconclusive, MARV entry inh inconclusive
COc1cc(C(=O)OCCN2CCOCC2)cc(OC)c1OC	none
O=C1C2Sc3[nH]c(=O)sc3C(c3ccccc3)C2C(=O)N1c1ccccc1 (stereo not given)	AmpC inh no detg 18µM
CCn1c(SCC(=O)N/N=C/c2c[nH]c3ccccc23)nnc1-c1ccc(C(C)(C)C)cc1	Lassa entry inh 4.47µM, MARV entry inh inconclusive
Cc1ccc(-n2ncc3c(Nc4cccc(C)c4C)ncnc32)cc1	none (no result: AMA1-RON2 inh, MARV entry inh, AmpC inh no detg)
C(=N\N1CCN(c2ccccn2)CC1)/c1cccc2ccccc12	AMA1-RON2 inh 14.1µM, AmpC inh detg inconclusive
O=C(O)Cc1sc(Nc2cccc3ccccc23)nc1-c1ccc(Cl)cc1	Lassa entry inh inconclusive, AmpC inh no detg 7.9µM
Cc1ccnc(NC(=O)c2cccc(S(=O)(=O)N3CCCC3)c2)c1	none (no result: Lassa entry inh, MARV entry inh)
COc1cc2nc(N3CCCN(C)CC3)nc(NC3CCN(Cc4ccccc4)CC3)c2cc1OC	Lassa entry inh 1.8µM, MARV entry inh inconclusive (no result: AMA1-RON2 inh, AmpC inh no detg, AmpC inh detg)
Cc1nc(-c2ccccc2)sc1CCNC(=O)C(=O)Nc1ccc2c(c1)OCO2	none (no result: AMA1-RON2 inh, MARV entry inh, AmpC inh no detg)
CCOc1ccc(/C=C/C(=O)Nc2ccc3nc(N(CC)CC)cc(C)c3c2)cc1OC	Lassa entry inh inconclusive, MARV entry inh 11µM (no result: AMA1-RON2 inh, AmpC inh no detg)
COc1cccc(NC(=O)CSc2nc3ccc(NC(=O)c4cccs4)cc3s2)c1	Lassa entry inh inconclusive, MARV entry inh inconclusive (no result: AMA1-RON2 inh, AmpC inh no detg)
O=C(CSc1ccc(-c2ccccn2)nn1)NCc1ccc(Cl)cc1	AMA1-RON2 inh 14µM
Cc1ccc2c(c1)N(C(=O)c1ccco1)C(C)(C)c1ssc(=S)c1-2	AMA1-RON2 inh 11.9µM
CCCC(=O)NC(c1ccc(Cl)cc1)c1ccc2cccnc2c1O (stereo not given)	Lassa entry inh 3.98µM, MARV entry inh 3.55µM
CCOC(=O)CSc1nc2cc(C(=O)N3CCC(C(N)=O)CC3)ccc2c(=O)n1C1CCCCC1	MARV entry inh inconclusive
CCCCOC(=O)c1ccc(NC(=O)/C(C#N)=C/c2ccc(-c3ccccc3)o2)cc1	none (no result: AMA1-RON2 inh, MARV entry inh, AmpC inh no detg)
COc1ccc2c(c1)c1c(c(=O)n(-c3cc(Cl)ccc3C)c(=O)n1CC(=O)N1CCCC1)n2C	none (no result: AMA1-RON2 inh, MARV entry inh, AmpC inh no detg)
COc1cccc(C(=O)C2CCCN(C/C=C/c3ccccc3OC)C2)c1 (stereo not given)	MARV entry inh inconclusive
CC(=O)O[C@@H]1/C=C/[C@](C)(O)C[C@@H](C)C/C=C/[C@H]2[C@H](O)C(C)=C(C)[C@H]3[C@H](Cc4ccccc4)NC(=O)[C@@]123	none (no result: Lassa entry inh, MARV entry inh, AmpC inh no detg, AmpC inh detg)
O=C1NC[C@H](Cc2ccc(O)cc2)N(C[C@H]2CCCN2C[C@H](Cc2ccc(O)cc2)N2C[C@H](Cc3ccc(O)cc3)N(CCc3ccccc3)C(=O)C2=O)C1=O	AMA1-RON2 inh 32µM (no result: Lassa entry inh, MARV entry inh, AmpC inh no detg, AmpC inh detg)
CCOC(=O)N/N=C1\C[C@@H](O)[C@@H](O)[C@@H]2[C@@H]3C(=O)N(Cc4ccc5c(c4)OCO5)C(=O)[C@@H]3CC[C@@H]12	none (no result: AMA1-RON2 inh, Lassa entry inh, AmpC inh no detg, AmpC inh detg)
COc1ccc(CN2CCN(Cc3ccco3)CC2)cc1OC	AMA1-RON2 inh 17.8µM (no result: Lassa entry inh, MARV entry inh)
Cc1cc(NC(=O)CSc2nnc(COc3ccccc3)o2)no1	AMA1-RON2 inh 11µM, Lassa entry inh inconclusive
CCC(Cc1ccccc1)NC(=O)Cn1ncc2c3ccccc3n(Cc3ccccc3)c2c1=O (stereo not given)	Lassa entry inh inconclusive (no result: AMA1-RON2 inh, AmpC inh no detg)
COc1cccc(C(=O)N(Cc2nc(-c3ccc(Cl)cc3)no2)C(C)C)c1OC	none (no result: AMA1-RON2 inh, AmpC inh no detg)
COc1ccc(C(=O)O/N=C(\N)c2ccc(OC)c(OC)c2)c(OC)c1	none (no result: Lassa entry inh)
COc1ccc(C(=O)NCC(c2ccc3c(c2)OCO3)N2CCN(c3ccccc3F)CC2)cc1 (stereo not given)	Lassa entry inh inconclusive (no result: AMA1-RON2 inh, MARV entry inh, AmpC inh no detg)
CC1(C)CC1C(=O)Nc1ccc([N+](=O)[O-])cc1Br (stereo not given)	none
CCCC(=O)OCc1cnc(C)c2oc(=O)c(C(=O)Nc3ccc(F)cc3C)cc12	none (no result: AMA1-RON2 inh, MARV entry inh, AmpC inh no detg)
Cc1ccccc1NC(=O)c1ccc2c(c1)OCCO2	AmpC inh detg inconclusive
Cc1ccc2nc(-c3ccc(NC(=O)C4CCCO4)cc3)[nH]c2c1 (stereo not given)	Lassa entry inh 8.2µM, MARV entry inh inconclusive
